Results: PubChem BioAssay
Calls of active or inactive are those of the source.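 The calls were made as follows, unless noted: active = fluorescence slope higher than the sample average by over 3 SD (cut at about -0.22 in these data, passing the limit was not always enough); inactive = the rest.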

Tests used:
[1] = inhibitors of TNFa-induced NFkB p65 translocation, primary screen, imaging, HUVEC, MLSMR starter and 10KST1 sets (AID 438;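 active = inhibition above 20% together with a positive visual image hit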;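 also: compound added about 3h40 before a 20 min TNFalpha stimulation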;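 as to inhibition: signal is the nuclear over cytoplasmic p65 intensity ratio per well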); details: HUVEC TNFa-induced p65 nuclear translocation; cell count: measured here: nuclei count (cytotoxicity indicator), at 2.08 µM; inhibition: at 2 µM, stronger effect = higher value, 0% TNFa-plus-vehicle, 100% no-TNFa wells
[2] = reduction of polyQ htt aggregates in cells – imaging, exon1htt(103Q)mCFP cells, high-content imaging, primary screen (AID 483;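 active = visual image review flags a hit and inhibition of aggregation exceeds 20%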;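 also: compound exposure lasted 3 days before fixation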;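 as to nuclei count: percent of the per-plate median nuclei count of sample wells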); details: exon1htt(103Q)mCFP cell line, aggregate imaging, at 2 µM; inhibition of aggregation: stronger effect = higher value; nuclei count: measured here: cell count, toxicity
[3] = endothelial E-selectin expression blockers – imaging, HUVEC, immunofluorescence, MLSMR starter and 10KST1 sets, primary screen (AID 487;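 active = visually confirmed hit in the image check and inhibition above 20%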;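 as to inhibition: signal is fraction of cell area covered by stained E-selectin grains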;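 as to nuclei count: 100% = median nuclei count of all wells on the same plate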); details: HUVEC TNFalpha-induced E-selectin immunofluorescence imaging, at 2 µM; inhibition: stronger effect = higher value; nuclei count: measured here: cell number, toxicity
[4] = biological target: Voltage-gated potassium channel subunit beta-2 (Rattus norvegicus) (UniProt P62483); assay: inhibitors of rat Kvbeta2 reductase activity – biochemical, NADPH fluorescence, primary screen (AID 622); details: recombinant KvBeta, 4-cyanobenzaldehyde reduction, at 10 µM, stronger effect = higher value;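 also: slope of raw intensity against log time taken from 70 to 1610 s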
[5] = biological target: Voltage-gated potassium channel subunit beta-2 (Rattus norvegicus) (UniProt P62483); assay: enhancers of rat Kvbeta2 NADPH turnover – biochemical, NADPH fluorescence, primary screen (AID 623;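 active = NADPH fluorescence slope more negative than the mean of all samples by about 3 SD, 99.7% confidence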;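 also: fluorescence intensity change per second fitted from 20 to 320 s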); details: Recombinant KvBeta, NADPH fluorescence decrease slope, 10 min; at 10 µM; stronger effect = lower value
[6] = biological target: Alpha-2C adrenergic receptor (Homo sapiens) (UniProt P18825); assay: compounds altering alpha2C-coupled GIRK flux – cell-based, HEK293 alpha2C/GIRK1/2, thallium flux, primary screen (AID 624;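 active = fluorescence slope after compound addition differing from the mean of all screened samples at 99.7% confidence, in either direction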;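 also: slope of fluorescence ratio to pre-addition baseline per second over 15 to 24 s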); details: thallium flux BTC fluorescence, at 10 µM, actives lie on both sides
[7] = blockers of RIG-like receptor reporter activation – cell-based, Sendai virus stimulus, luciferase, 10K MLSCN set, TLR/RLR signaling modifier project, primary screen (AID 602276;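 active = inhibition at or above 50% at 10 µM; inactive = inhibition below 50%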;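 also: firefly luciferase from ISG56 promoter only with Renilla not read in this screen; 0% = Sendai virus plus DMSO and 100% = medium plus DMSO without virus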); details: HEK293 RL24 IRF3 luciferase reporter, at 10 µM, stronger effect = higher value
[8] = TLR3 IRF3 reporter activation blockers – cell-based, poly I:C stimulus, luciferase, 10K MLSCN set, primary screen (AID 602277;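 active = inhibition of the reporter signal at or above 50%; inactive = inhibition below 50%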); details: HEK293-TLR3 RL24 IRF3 luciferase reporter, at 10 µM, stronger effect = higher value

Voltage-gated potassium channel subunit beta-2 (Rattus norvegicus), sequence (P62483 whole entry, looked up): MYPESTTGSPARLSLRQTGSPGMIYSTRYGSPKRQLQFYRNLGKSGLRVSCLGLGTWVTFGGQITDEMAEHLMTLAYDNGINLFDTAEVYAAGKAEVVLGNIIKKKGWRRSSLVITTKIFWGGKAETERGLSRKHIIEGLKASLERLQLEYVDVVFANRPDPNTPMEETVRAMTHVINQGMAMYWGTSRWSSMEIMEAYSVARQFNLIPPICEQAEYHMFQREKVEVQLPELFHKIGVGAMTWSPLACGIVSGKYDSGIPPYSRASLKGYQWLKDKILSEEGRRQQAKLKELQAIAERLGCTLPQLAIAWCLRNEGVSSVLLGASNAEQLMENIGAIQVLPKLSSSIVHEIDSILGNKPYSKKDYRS
Alpha-2C adrenergic receptor (Homo sapiens), sequence (P18825 whole entry, looked up): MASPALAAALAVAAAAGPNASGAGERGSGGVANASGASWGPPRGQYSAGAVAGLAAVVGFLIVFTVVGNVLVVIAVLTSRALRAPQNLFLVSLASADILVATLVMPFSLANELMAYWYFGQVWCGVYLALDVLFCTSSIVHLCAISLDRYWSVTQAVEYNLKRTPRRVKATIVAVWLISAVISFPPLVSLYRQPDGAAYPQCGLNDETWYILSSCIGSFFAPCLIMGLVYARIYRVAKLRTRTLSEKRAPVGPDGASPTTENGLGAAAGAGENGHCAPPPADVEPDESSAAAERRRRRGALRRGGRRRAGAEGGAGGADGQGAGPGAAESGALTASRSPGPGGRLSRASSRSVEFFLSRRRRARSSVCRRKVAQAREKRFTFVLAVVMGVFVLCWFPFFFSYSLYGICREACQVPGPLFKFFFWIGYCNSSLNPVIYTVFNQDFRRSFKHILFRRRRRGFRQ

SMILES	cell count [1]	inhibition [1]	inhibition of aggregation [2]	nuclei count [2] [%]	inhibition [3]	nuclei count [3] [%]	fluorescence slope [4]	NADPH fluorescence slope [5]	slope [6]	inhibition [7]	inhibition [8]
CCc1nc(N)c(C#N)c(-c2ccc(OC)c(OC)c2)c1C	628	-4.4% (inactive)	-13.8% (inactive)	98.5	-37% (inactive)	111	-0.384 (inactive)	1e-05 (inactive)	0.00633 (inactive)	16.9% (inactive)	21.8% (inactive)
CCn1nc(C)c(NC(=O)c2cc(Br)ccc2Cl)c1C	497	-5.8% (inactive)	-21.4% (inactive)	111	-17.6% (inactive)	115	-0.445 (inactive)	-0.000104 (inactive)	0.00617 (inactive)	14.4% (inactive)	25% (inactive)
CN(C)CCCNC(=O)c1ccc(CN(c2ccccc2)S(C)(=O)=O)cc1	641	1% (inactive)	-1.7% (inactive)	101	25.8% (inactive)	84.7	-0.43 (inactive)	-0.000115 (inactive)	0.00575 (inactive)	8.82% (inactive)	24.2% (inactive)
CCOC(=O)N1CCN(C(=O)CN(c2ccc(C)cc2)S(=O)(=O)c2c(C)noc2C)CC1	565	-28.3% (inactive)	-13% (inactive)	103	-36.7% (inactive)	108	-0.617 (inactive)	1.1e-05 (inactive)	0.00556 (inactive)	18.5% (inactive)	30.7% (inactive)
O=C(CSc1ncc(-c2ccc(F)cc2)[nH]1)N1CCCCC1	425	0% (inactive)	-11% (inactive)	78.3	-25.6% (inactive)	106	-0.331 (inactive)	-5.1e-05 (inactive)	0.00631 (inactive)	-13% (inactive)	-71.4% (inactive)
COc1ccc(OC)c(NC(=O)CCNS(=O)(=O)c2cccs2)c1	662	7.1% (inactive)	5.1% (inactive)	81.4	-74.4% (inactive)	91.1	-0.533 (inactive)	3.3e-05 (inactive)	0.00666 (inactive)	14.1% (inactive)	24.2% (inactive)
CC(C)C(=O)Nc1ccc2c(c1)nc1n2CCSC1	378	-2.5% (inactive)	-0.8% (inactive)	113	-3.7% (inactive)	109	-0.361 (inactive)	1.9e-05 (inactive)	0.00311 (inactive)	-12.7% (inactive)	-20.2% (inactive)
Nc1cc(N)cc(-c2nc3ccccc3o2)c1	595	-1.3% (inactive)	-3.7% (inactive)	109	-53.9% (inactive)	116	-0.56 (inactive)	-4.4e-05 (inactive)	0.00618 (inactive)	-12.2% (inactive)	-26% (inactive)
